This note sets out measurements from PubChem BioAssay (NCATS).

Inconclusive results are not listed. The source made the active and inactive calls. Calls follow the shape of the dose curve; as a rule, active = well fitted curve in the direction sought with a large enough effect; inconclusive = small, poorly fitted or top-dose-only effect, or another doubt; inactive = no such curve, though single readings can be large; an effect the other way counts as inactive or inconclusive.

Assay [1] is described as follows: qHTS of pediatric cancer cell lines to identify multiple opportunities for drug repurposing: Primary screen for MG 63 (6-TG R) cells (AID 1347105). Also: nearly all actives have a fitted effect of over 50% in size. Also: potency is read from the fitted curve at half-maximal effect. In outline: (§1)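 Quantitative HTS format: each compound titrated (MIPE 11 points from 0.78 nM, NPC 8 points from 0.59 nM) onto cells plated 5 hours earlier. After 48 h at 37 degrees C, CellTiter-Glo luminescence was recorded.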
In general terms: Quantitative high-throughput screening tests each substance at several concentrations.

Assay [2] can be described thus: qHTS of pediatric cancer cell lines to identify multiple opportunities for drug repurposing: Primary screen for control Hh wild type fibroblast cells (AID 1347106).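 Also: series mostly up to about 46 µM; a drop in luminescence marks cytotoxicity and a rise apparent proliferation; nearly all actives have a fitted effect of over 55% in size.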 In outline: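 Cells (500-1,000/well) in growth media were settled 5 h at 37 degrees C, then given compounds for 48 h. Viability was read as CellTiter-Glo luminescence. Primary runs used MIPE at 11 points (0.78 nM-46 µM) and NPC at 8 points (0.59 nM-46 µM); follow-ups used 11 points.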

Assay [3] in a line: qHTS of pediatric cancer cell lines to identify multiple opportunities for drug repurposing: Primary screen for Rh30 cells (AID 1347107). Also: series mostly up to about 46 µM; nearly all actives have a fitted effect of over 75% in size. In outline: (§2)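 Viability after 48 h compound treatment at 37C, 500-1,000 cells/well, read as ATP luminescence with CellTiter-Glo. Primary screens used 11-point (MIPE, 0.78 nM-46 µM) or 8-point (NPC, 0.59 nM-46 µM) final concentrations; follow-up screens used 11-point dilutions.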

Assay [4] in a line: qHTS of pediatric cancer cell lines to identify multiple opportunities for drug repurposing: Primary screen for Rh41 cells (AID 1347108). Also: nearly all actives have a fitted effect of over 70% in size. Also: potency is read from the fitted curve at half-maximal effect. A digest of the protocol:
as §1

A short description of assay [5]: qHTS of pediatric cancer cell lines to identify multiple opportunities for drug repurposing: Confirmatory screen for NB1643 cells (AID 1347109). Also: nearly all actives have a fitted effect of over 45% in size. In outline:
as §2

Assay [6] can be described thus: qHTS of pediatric cancer cell lines to identify multiple opportunities for drug repurposing: Confirmatory screen for SK-N-MC cells (AID 1347111).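 Also: cells exposed to compound for 48 h before the readout; nearly all actives have a fitted effect of over 70% in size.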 Also: potency is read from the fitted curve at half-maximal effect. A digest of the protocol:
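SK-N-MC cells at 500-1,000 cells/well in growth media were pre-incubated 5 h, then exposed to compounds at 11-point dilutions for 48 h at 37 degrees C, 5% CO2. Viability was read as CellTiter-Glo luminescence.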

Assay [7] is described as follows: qHTS of pediatric cancer cell lines to identify multiple opportunities for drug repurposing: Confirmatory screen for BT-12 cells (AID 1347112). Also: nearly all actives have a fitted effect of over 55% in size. In outline: as §2
Assay [8] in a line: qHTS of pediatric cancer cell lines to identify multiple opportunities for drug repurposing: Confirmatory screen for LAN-5 cells (AID 1347113). Also: nearly all actives have a fitted effect of over 65% in size. In outline:
as §2

Assay [9] in a line: qHTS of pediatric cancer cell lines to identify multiple opportunities for drug repurposing: Confirmatory screen for DAOY cells (AID 1347114). Also: nearly all actives have a fitted effect of over 65% in size. In outline: (§3)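 Viability measured as metabolically active cells via CellTiter-Glo luminescence following 48 hours of compound exposure, 11-point dilutions in confirmatory testing. 500-1,000 cells/well plated 5 hours before dosing; controls were DMSO and 2.3 µM bortezomib.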

Assay [10] can be described thus: qHTS of pediatric cancer cell lines to identify multiple opportunities for drug repurposing: Confirmatory screen for NB-EBc1 cells (AID 1347115). Also: nearly all actives have a fitted effect of over 45% in size. A digest of the protocol: as §2
Assay [11] can be described thus: qHTS of pediatric cancer cell lines to identify multiple opportunities for drug repurposing: Confirmatory screen for SJ-GBM2 cells (AID 1347116). Also: nearly all actives have a fitted effect of over 60% in size. A digest of the protocol:
as §3

The nature of assay [12]: qHTS of pediatric cancer cell lines to identify multiple opportunities for drug repurposing: Confirmatory screen for TC32 cells (AID 1347118). Also: nearly all actives have a fitted effect of over 65% in size. Also: potency is read from the fitted curve at half-maximal effect. In outline: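 Luminescent ATP read-out (CellTiter-Glo) of metabolically active TC32 cells after 48 h exposure. Concentration-response curves came from 11-point (MIPE, 0.78 nM–46 µM) or 8-point (NPC, 0.59 nM–46 µM) primary titrations; follow-up used 11 points.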

Assay [13] is described as follows: qHTS of pediatric cancer cell lines to identify multiple opportunities for drug repurposing: Confirmatory screen for MG 63 (6-TG R) cells (AID 1347119). Also: nearly all actives have a fitted effect of over 55% in size. A digest of the protocol: as §2
Assay [14] can be described thus: qHTS of pediatric cancer cell lines to identify multiple opportunities for drug repurposing: Confirmatory screen for control Hh wild type fibroblast cells (AID 1347121). Also: nearly all actives have a fitted effect of over 70% in size. A digest of the protocol: as §2
Assay [15] can be described thus: qHTS of pediatric cancer cell lines to identify multiple opportunities for drug repurposing: Confirmatory screen for U-2 OS cells (AID 1347122). Also: nearly all actives have a fitted effect of over 65% in size. In outline:
as §2

Assay [16] is described as follows: qHTS of pediatric cancer cell lines to identify multiple opportunities for drug repurposing: Confirmatory screen for Rh41 cells (AID 1347123).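 Also: 48 h compound exposure; nearly all actives have a fitted effect of over 60% in size.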 Also: potency is read from the fitted curve at half-maximal effect. A digest of the protocol:
as §2

Assay [17] can be described thus: qHTS of pediatric cancer cell lines to identify multiple opportunities for drug repurposing: Confirmatory screen for RD cells (AID 1347124). In outline: as §2
A short description of assay [18]: qHTS of pediatric cancer cell lines to identify multiple opportunities for drug repurposing: Confirmatory screen for Rh18 cells (AID 1347125). Also: nearly all actives have a fitted effect of over 55% in size. A digest of the protocol: as §2
The nature of assay [19]: qHTS of pediatric cancer cell lines to identify multiple opportunities for drug repurposing: Confirmatory screen for Rh30 cells (AID 1347126). Also: nearly all actives have a fitted effect of over 55% in size. A digest of the protocol:
as §2

As to `c1ccc([C@H]2CN3CCSC3=N2)cc1`, the Potency entry in assay [1], in assay [2], in assay [3] and in assay [4] was “inactive” throughout.

Regarding `NC(=O)c1ccc(-c2nc(-c3ccc4c(c3)OCO4)c(-c3ccccn3)[nH]2)cc1`, the Potency entry in assay [1], in assay [2] and in assay [4] was “inactive” in each case.

`Nc1nc2c(ncn2COCCO)c(=O)[nH]1`: the Potency result in [1], in [2], in [3], in assay [4], in assay [5] and in [6] was “inactive” each time. Moreover, the Potency entry in [7], in assay [8], in assay [9], in [10], in assay [11] and in [12] was “inactive” in each case. For the same compound, the Potency result in [13], in assay [14], in assay [15], in assay [16], in assay [17] and in [18] was “inactive” each time. Moreover, in assay [19], the Potency result was “inactive”.

In the case of `CNCc1ccc(-c2[nH]c3cc(F)cc4c3c2CCNC4=O)cc1`, the Potency result in assay [1], in assay [2], in [3], in assay [4], in [7] and in assay [8] was “inactive” each time. Besides, the Potency entry in assay [9], in [11], in assay [14], in [15], in assay [17] and in [18] was “inactive” each time. For the same compound, in assay [19], the Potency entry is “inactive”. For the same compound, the figures for the Potency in assay [6], in assay [12] and in [16] were 6.57 µM (active), 5.85 µM (active) and 16.5 µM (active), respectively.

As for `Cc1c(CCOc2ccc(C(=O)O)cc2)c2cc(Cl)ccc2n1C(c1ccccc1)c1ccccc1`, the Potency entry in assay [1], in assay [2] and in [4] was “inactive” in each case.

Take `CN(C)c1ccc(Nc2nc(N)n(C(=O)c3c(F)cccc3F)n2)cc1`: in [1], the Potency was 18.7 µM (active). Besides, the Potency entry in assay [2] and in [4] was “inactive” each time.

As to `N[C@@H]1CONC1=O`, the Potency entry in assay [1], in assay [2], in [3] and in assay [4] was “inactive” throughout.

As to `N=c1nc(N2CCCCC2)cc(N)n1O`, the Potency entry in assay [1], in [2], in assay [3] and in assay [4] was “inactive” throughout.

As to `CC[C@H](Nc1ncnc2nc[nH]c12)c1nc2cccc(F)c2c(=O)n1-c1ccccc1`, the figures for the Potency in assay [1] and in assay [4] were 2.35 µM (active) and 14.8 µM (active), respectively. The Potency result in assay [2] was “inactive”.
